The text below walks through data of PubChem BioAssay (EPA / NIEHS).

One test addresses Caspase-3 (Homo sapiens) (UniProt P42574). Kind of test: NVS_ENZ_hCASP3: NovaScreen (NVS) Enzymatic Assay for human Caspase 3 (CASP3) (AID 2283139). In a few lines: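 Single-concentration screening at 25 uM in duplicate, with concentration-response follow-up to a 50 uM maximum for chemicals passing the threshold. Caspase-3 (human, E. coli-expressed) activity was read as substrate fluorescence after 1 h, with loss of signal relative to DMSO.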

For test [1], the target named is human Beta-secretase (BACE), BACE1 (gene 23621) (UniProt P56817). Kind of test: NVS_ENZ_hBACE: NovaScreen (NVS) Enzymatic Assay for human Beta-secretase (BACE) (AID 2283140).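 Also: hits are inhibitors that reduce fluorescent substrate signal versus DMSO.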 In a few lines: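 SF9-expressed enzyme, cell-free; fluorescent substrate readout after 1 h. Screened at 25 uM single concentration, duplicate; hits retested in concentration series. Activity relative to DMSO baseline, loss-of-signal.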

For test [2], the target named is human Caspase 4 (CASP4), CASP4 (gene 837) (UniProt P49662). Briefly: NVS_ENZ_hCASP4: NovaScreen (NVS) Enzymatic Assay for human Caspase 4 (CASP4) (AID 2283143). In a few lines:
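Compounds were first tested in duplicate at 25 uM, and hits were titrated singly to a 50 uM maximum. Recombinant protease from E. coli was read by fluorescence 2 h post-dose, and activity loss was fitted against the DMSO baseline.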

Test [3] addresses human Caspase 8 (CASP8), CASP8 (gene 841) (UniProt Q14790). Kind of test: NVS_ENZ_hCASP8: NovaScreen (NVS) Enzymatic Assay for human Caspase 8 (CASP8) (AID 2283146). In a few lines:
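The primary screen tested compounds in duplicate at a single 25 uM concentration, with actives followed up in concentration series. Activity of recombinant (E. coli) protease was measured by fluorescence 1 h post-dose, as signal loss against DMSO.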

The target in test [4] is human Casein Kinase 1-delta (CK1D), CSNK1D (gene 1453) (UniProt P48730). Briefly: NVS_ENZ_hCK1D: NovaScreen (NVS) Enzymatic Assay for human Casein Kinase 1-delta (CK1D) (AID 2283148). In a few lines:
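Recombinant human CK1-delta, cell-free; fluorescent substrate with electrophoretic mobility-shift separation of product, read 1 h after dosing. Single 25 uM duplicate screen, then concentration-response up to 50 uM; loss of signal vs DMSO.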

Test [5] deals with human Colony Stimulating Factor 1 Receptor (CSF1R), CSF1R (gene 1436) (UniProt P07333). Briefly: NVS_ENZ_hCSF1R: NovaScreen (NVS) Enzymatic Assay for human Colony Stimulating Factor 1 Receptor (CSF1R) (AID 2283150). In a few lines:
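Compounds screened in duplicate at 25 uM, then concentration-response (top 50 uM) for those passing threshold such as 30% inhibition; recombinant CSF1R activity measured 1 h post-dosing via fluorescent substrate/product mobility-shift separation, loss of signal versus DMSO.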

Test [6] concerns the target human Dual Specificity Protein Phosphatase 3 (DUSP3), DUSP3 (gene 1845) (UniProt P51452). Briefly: NVS_ENZ_hDUSP3: NovaScreen (NVS) Enzymatic Assay for human Dual Specificity Protein Phosphatase 3 (DUSP3) (AID 2283152). In a few lines: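 Cell-free fluorescence-intensity enzyme activity assay with recombinant protein and substrate; loss of signal fitted relative to DMSO baseline. Primary screen in duplicate at 25 uM, actives then run in concentration series; measured 0 h after dosing.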

Test [7] has as its target human Esterase Plasma (ES), BCHE (gene 590) (UniProt P06276). Briefly: NVS_ENZ_hES: NovaScreen (NVS) Enzymatic Assay for human Esterase Plasma (ES) (AID 2283157). In a few lines:
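Primary single-concentration screen at 25 uM in duplicate, then concentration-response to a 50 uM top dose. Human plasma esterase activity detected colorimetrically after 0.25 h incubation, with DMSO as baseline.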

The target of test [8] is human AKT serine/threonine Kinase 2 (AKT2), AKT2 (gene 208) (UniProt P31751). Briefly: NVS_ENZ_hAKT2: NovaScreen (NVS) Enzymatic Assay for human AKT serine/threonine Kinase 2 (AKT2) (AID 2283141). In a few lines: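 Cell-free fluorescence/electrophoretic mobility shift readout of recombinant human AKT2 activity, 1 h after chemical dosing. Duplicate primary screen at 25 uM, then singleton concentration-response up to 50 uM; loss of signal versus DMSO baseline.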

For the next test, the target named is CDK2 (gene 1017) (UniProt P24941). Briefly: NVS_ENZ_hCDK2: NovaScreen (NVS) Enzymatic Assay for human Cyclin-Cependent Kinase 2 (CDK2) (AID 2283144). In a few lines: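 Compounds screened in duplicate at 25 uM, then in singleton concentration-response to a maximum of 50 uM, against recombinant CDK2; kinase activity read 1 hr after dosing by fluorescence with mobility-shift separation of substrate and product.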

Results filed as inconclusive are left out. Activity calls are given as the source filed them. The calls were made as follows: active = hit-call score of the fitted dose curve at least 0.9, where 1 is the maximum; inconclusive = response in the unintended direction; inactive = score below 0.9.

human Dual Specificity Protein Phosphatase 3 (DUSP3), DUSP3 (gene 1845), sequence (P51452 whole entry, looked up): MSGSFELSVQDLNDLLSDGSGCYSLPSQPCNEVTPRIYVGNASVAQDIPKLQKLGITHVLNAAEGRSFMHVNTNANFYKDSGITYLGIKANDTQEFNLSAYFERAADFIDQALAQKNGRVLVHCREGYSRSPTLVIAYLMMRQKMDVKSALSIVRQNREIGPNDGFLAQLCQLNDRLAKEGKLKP
human Colony Stimulating Factor 1 Receptor (CSF1R), CSF1R (gene 1436), sequence (P07333 whole entry, looked up): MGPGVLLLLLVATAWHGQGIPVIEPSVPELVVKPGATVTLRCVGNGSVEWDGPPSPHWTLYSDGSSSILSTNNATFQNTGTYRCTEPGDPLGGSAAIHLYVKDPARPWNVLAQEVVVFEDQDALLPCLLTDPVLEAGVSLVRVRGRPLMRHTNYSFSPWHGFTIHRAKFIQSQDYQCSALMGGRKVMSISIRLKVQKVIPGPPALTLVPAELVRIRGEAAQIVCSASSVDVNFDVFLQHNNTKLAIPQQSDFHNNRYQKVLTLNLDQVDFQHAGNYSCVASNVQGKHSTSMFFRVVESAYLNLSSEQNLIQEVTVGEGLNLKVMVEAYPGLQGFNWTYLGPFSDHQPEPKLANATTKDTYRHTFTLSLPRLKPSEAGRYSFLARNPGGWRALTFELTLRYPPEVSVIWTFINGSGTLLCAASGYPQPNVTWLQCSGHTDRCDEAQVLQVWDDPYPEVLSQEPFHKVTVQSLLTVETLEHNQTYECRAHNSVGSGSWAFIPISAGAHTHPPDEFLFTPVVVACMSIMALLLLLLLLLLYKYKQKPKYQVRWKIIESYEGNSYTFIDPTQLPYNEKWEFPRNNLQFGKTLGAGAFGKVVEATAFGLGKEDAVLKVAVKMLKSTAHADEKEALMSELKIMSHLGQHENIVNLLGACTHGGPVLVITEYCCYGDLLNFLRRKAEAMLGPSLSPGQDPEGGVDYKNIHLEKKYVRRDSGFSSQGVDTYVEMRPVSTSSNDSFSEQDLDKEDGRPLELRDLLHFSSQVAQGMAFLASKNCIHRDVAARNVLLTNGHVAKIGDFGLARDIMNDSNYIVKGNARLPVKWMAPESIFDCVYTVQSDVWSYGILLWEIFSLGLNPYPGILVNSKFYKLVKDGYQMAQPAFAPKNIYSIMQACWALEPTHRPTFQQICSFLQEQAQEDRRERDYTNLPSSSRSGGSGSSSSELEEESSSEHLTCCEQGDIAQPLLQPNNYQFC
human Caspase 4 (CASP4), CASP4 (gene 837), sequence (P49662 whole entry, looked up): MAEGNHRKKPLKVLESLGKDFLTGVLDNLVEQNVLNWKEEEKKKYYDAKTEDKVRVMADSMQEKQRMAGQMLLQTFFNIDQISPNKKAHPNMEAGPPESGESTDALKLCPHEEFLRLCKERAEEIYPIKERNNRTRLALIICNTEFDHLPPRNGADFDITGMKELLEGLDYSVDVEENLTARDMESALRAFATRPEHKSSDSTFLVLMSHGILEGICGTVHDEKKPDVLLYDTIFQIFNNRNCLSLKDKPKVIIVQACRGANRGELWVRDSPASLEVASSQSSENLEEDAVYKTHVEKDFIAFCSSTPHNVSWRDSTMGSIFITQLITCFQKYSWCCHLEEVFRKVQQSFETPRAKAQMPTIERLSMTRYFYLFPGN
human Esterase Plasma (ES), BCHE (gene 590), sequence (P06276 whole entry, looked up): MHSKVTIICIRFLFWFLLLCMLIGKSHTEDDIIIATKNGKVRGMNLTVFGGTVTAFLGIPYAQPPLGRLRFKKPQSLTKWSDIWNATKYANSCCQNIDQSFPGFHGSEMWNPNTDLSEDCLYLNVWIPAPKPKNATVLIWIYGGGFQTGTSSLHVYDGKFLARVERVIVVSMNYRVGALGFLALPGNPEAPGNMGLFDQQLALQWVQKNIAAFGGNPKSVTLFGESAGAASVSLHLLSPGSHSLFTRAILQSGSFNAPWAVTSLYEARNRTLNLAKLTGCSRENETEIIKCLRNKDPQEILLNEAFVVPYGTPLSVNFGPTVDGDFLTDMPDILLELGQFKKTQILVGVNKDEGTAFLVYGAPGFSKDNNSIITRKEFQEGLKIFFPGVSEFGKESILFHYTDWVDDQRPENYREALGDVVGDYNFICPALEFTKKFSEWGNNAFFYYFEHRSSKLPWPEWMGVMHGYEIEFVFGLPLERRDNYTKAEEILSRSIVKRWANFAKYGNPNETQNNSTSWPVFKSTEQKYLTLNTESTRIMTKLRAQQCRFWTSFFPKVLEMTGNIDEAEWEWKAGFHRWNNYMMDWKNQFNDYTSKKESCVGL
human Beta-secretase (BACE), BACE1 (gene 23621), sequence (P56817 whole entry, looked up): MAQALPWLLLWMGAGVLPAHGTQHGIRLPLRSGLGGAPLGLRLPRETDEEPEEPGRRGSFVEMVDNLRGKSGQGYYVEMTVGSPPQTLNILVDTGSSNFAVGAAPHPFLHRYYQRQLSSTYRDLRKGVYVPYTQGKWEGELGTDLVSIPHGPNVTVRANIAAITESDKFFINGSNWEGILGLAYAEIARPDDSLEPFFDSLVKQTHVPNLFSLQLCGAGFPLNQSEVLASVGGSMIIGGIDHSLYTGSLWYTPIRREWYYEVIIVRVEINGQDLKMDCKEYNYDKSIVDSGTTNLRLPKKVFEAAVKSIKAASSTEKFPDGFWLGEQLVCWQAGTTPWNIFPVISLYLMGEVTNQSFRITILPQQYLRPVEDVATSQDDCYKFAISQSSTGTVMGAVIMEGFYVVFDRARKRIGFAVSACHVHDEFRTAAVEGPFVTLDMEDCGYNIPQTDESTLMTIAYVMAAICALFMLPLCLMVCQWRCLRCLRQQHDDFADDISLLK
human Casein Kinase 1-delta (CK1D), CSNK1D (gene 1453), sequence (P48730 whole entry, looked up): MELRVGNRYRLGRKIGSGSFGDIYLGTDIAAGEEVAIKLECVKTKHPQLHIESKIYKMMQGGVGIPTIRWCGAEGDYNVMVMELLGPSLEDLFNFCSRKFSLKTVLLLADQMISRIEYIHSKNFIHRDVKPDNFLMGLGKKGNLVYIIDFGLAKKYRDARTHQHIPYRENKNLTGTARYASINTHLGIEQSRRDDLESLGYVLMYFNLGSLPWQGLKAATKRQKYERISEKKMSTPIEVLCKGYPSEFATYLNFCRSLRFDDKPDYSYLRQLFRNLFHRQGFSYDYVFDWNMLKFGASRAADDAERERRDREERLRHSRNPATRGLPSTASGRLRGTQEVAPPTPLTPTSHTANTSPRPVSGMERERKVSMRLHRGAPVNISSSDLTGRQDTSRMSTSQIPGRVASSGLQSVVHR
human Caspase 8 (CASP8), CASP8 (gene 841), sequence (Q14790 whole entry, looked up): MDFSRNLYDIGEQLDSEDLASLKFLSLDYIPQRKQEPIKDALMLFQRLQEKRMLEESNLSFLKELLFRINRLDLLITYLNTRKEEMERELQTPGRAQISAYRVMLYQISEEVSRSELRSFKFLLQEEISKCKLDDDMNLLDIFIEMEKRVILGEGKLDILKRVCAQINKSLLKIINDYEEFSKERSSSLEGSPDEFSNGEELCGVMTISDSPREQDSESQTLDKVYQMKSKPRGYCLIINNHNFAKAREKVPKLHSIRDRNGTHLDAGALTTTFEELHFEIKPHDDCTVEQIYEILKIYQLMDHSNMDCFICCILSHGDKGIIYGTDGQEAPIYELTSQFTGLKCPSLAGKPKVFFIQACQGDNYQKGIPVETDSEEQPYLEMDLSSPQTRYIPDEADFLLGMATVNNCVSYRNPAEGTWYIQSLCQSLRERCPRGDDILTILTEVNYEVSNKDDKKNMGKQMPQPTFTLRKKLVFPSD
Caspase-3 (Homo sapiens), sequence (P42574 whole entry, looked up): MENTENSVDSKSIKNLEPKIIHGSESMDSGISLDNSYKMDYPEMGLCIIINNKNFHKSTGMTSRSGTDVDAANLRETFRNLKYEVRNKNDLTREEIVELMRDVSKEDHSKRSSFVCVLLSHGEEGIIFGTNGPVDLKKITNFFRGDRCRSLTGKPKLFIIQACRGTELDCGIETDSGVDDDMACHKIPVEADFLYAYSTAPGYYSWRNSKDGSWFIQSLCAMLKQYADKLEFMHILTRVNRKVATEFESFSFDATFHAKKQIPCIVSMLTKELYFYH
human AKT serine/threonine Kinase 2 (AKT2), AKT2 (gene 208), sequence (P31751 whole entry, looked up): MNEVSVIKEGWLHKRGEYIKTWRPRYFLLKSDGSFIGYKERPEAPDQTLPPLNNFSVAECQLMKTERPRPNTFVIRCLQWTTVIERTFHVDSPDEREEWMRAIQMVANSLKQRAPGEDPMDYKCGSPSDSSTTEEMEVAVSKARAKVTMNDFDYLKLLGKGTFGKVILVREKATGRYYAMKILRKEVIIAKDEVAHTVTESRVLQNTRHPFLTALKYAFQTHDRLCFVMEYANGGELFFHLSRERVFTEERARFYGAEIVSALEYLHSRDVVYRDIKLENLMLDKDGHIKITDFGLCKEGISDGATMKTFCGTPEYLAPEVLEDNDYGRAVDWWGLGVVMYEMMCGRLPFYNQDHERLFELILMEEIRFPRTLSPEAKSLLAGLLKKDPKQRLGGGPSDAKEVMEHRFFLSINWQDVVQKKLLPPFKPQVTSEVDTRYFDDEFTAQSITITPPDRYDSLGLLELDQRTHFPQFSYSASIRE

`CCN(Cc1cccc(S(=O)(=O)O)c1)c1ccc(C(=C2C=CC(=[N+](CC)Cc3cccc(S(=O)(=O)O)c3)C=C2)c2ccccc2S(=O)(=O)[O-])cc1`: the call (with Caspase-3 (Homo sapiens); in test [3]; in test [4]) was inactive. The AC50 (commonly the concentration giving half of the maximal activity seen) in test [1] was 14.8 µM (active); in test [2], 4.96 µM (active); in test [5], 2.94 µM (active); in [6] it was 12.5 µM (active).
Take `CCN(CC)C(=O)c1cc(S(=O)(=O)Cc2ccccc2)c(N2CCC(c3ccccc3)CC2)cc1N(CC)CCN(C)C`: the result in test [2] was inactive. In test [7], the AC50 is 0.0737 µM (active).
Turning to `CN(C)c1ccc(C(=C2C=CC(=[N+](C)C)C=C2)c2ccc(N(C)C)cc2)cc1`, the AC50 is 14 µM (active) in test [1] and 1.62 µM (active) in [7].
In the case of `CN(C[C@@H](CC[N+]12CCC(C3CCCCC3)(CC1)CC2)c1ccc(Cl)c(Cl)c1)C(=O)c1cc(C(F)(F)F)cc(C(F)(F)F)c1`, in test [1], the half-maximal activity concentration (AC50) is 29.9 µM (active). The call in test [4] was inactive.
As to `CCCCOC(=O)c1ccc(O)cc1`, the call in test [1] and in test [7] was inactive.
Take `CCCCCCCCOC(=O)c1cc(O)c(O)c(O)c1`: the call in test [8], in [2] and in [6] was inactive.
Regarding `O=C(O)c1ccccc1-n1cc(C(=O)O)c(=O)c2cc(Nc3c(F)cc(F)cc3Cl)c(Cl)cc21`, the concentration at half-maximal activity (AC50) in test [1] was 5.43 µM (active).
In the case of `CC(C)(C)c1csc(-c2cc3cc(OCc4ccccc4CC(=O)O)ccc3o2)n1`, in test [1], the AC50 is 17.1 µM (active). The molecule was classed as inactive in test [5].
For the molecule `O=C(Nc1ccc(Cl)cc1)Nc1ccc(Cl)c(Cl)c1`, in [1], the AC50 was 16.3 µM (active). Moreover, the result in test [4] and in test [6] was inactive.
Consider `COc1cc(C(=O)NC2CCN(C)CC2)ccc1Nc1ncc2c(n1)N(C1CCCC1)CC(F)(F)C(=O)N2C`, for which the call (in test [1]; in the test with CDK2 (gene 1017); in test [7]) was inactive. Moreover, the AC50 in test [4] was 18.1 µM (active); in test [5] it was 11.2 µM (active).
